Sm TGR block = blocks Schistosoma mansoni thioredoxin glutathione reductase; Q962Y6; purified TGR, DTNB reduction, TNB absorbance 405 nm; Potency, µM (highest dose often 114 µM), without a hit: at the highest dose activity change, negative = inhibition, hits mostly inhibitors; 3% of 360,000 active; also: potency is read from the fitted curve at half-maximal effect; nearly all actives have a fitted effect of over 60% in size
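First, TGR (20 nM dispensed) and NADPH were mixed with compound. Second, a 15 min room-temperature incubation followed. Third, further NADPH and then DTNB were added to start the reaction. Finally, TNB absorbance was monitored kinetically.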
HCMV inh = blocks human cytomegalovirus replication; 4.5% of 410,000 active; HFF cells, HCMV-luciferase reporter, 72 h; active compounds read low; activity change, negative = inhibition, % at 57.5 µM; in the data active = activity change below about -60%; inconclusive = no clear call, values can overlap the other calls; inactive = above about -39%
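Cell-based, HFFs, 1000 cells/well, 16 h 37C; cpds in DMSO + HCMV-luc, MOI 1 PFU/cell; 72 h 37C; OneGlo luminescence after 5 min RT; norm. to buffer vs Salinomycin 10uM.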
FBPA Giardia inh = Giardia lamblia aldolase inhibition; Potency, µM (top dose mostly 59.6 µM), inactives show at the top dose activity, negative = inhibition, usual class: inhibitors; A8B2U2; 0.71% of 290,000 active; AID 2451; purified Giardia FBPA; also: potency is read from the fitted curve at half-maximal effect; nearly all actives have a fitted effect of over 55% in size
Target sequence (A8B2U2 whole entry, looked up): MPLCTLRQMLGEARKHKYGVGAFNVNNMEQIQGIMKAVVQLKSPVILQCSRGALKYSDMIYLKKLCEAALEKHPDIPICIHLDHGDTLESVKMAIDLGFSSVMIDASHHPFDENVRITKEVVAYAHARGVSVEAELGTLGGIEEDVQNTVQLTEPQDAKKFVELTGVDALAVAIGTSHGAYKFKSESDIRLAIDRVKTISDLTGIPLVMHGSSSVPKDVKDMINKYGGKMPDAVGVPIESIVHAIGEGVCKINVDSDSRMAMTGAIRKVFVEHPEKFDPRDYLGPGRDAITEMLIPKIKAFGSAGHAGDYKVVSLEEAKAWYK
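40 nM FBPA preincubated 10 min at RT with compound (up to 57.5 uM final), then substrate plus GAPDH/TPI/NAD/arsenate coupling and diaphorase/resazurin added. Fluorescence read after 20 min at RT, 525/598 nm.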
Pf growth 96h = P. falciparum growth inhibition at 96 hours; P. falciparum luciferase reporter growth, 96 h; Potency, µM (series often up to 28.7 µM), for inactives: top-dose activity change, negative = inhibition, actives largely listed as inhibitors; 6.9% of 320,000 active; also: potency is read from the fitted curve at half-maximal effect
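P. falciparum expressing integrated firefly luciferase, in erythrocytes at 2% hematocrit, 0.05% parasitemia, incubated with compounds 96 h at 37 C, 5% CO2. Growth inhibition read as loss of luminescence; two-generation exposure targets delayed-death apicoplast inhibitors.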
Pf growth 48h = P. falciparum growth inhibition at 48 hours (one generation); P. falciparum luciferase growth in erythrocytes, 48 h; Potency, µM (highest dose often 28.7 µM), for the others: at the highest dose activity change, negative = inhibition, actives largely listed as inhibitors; 5.9% of 310,000 active; also: potency is read from the fitted curve at half-maximal effect
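Luciferase-expressing P. falciparum in infected erythrocytes (2% hematocrit, 0.1% parasitemia final) in RPMI 1640/0.5% Albumax were exposed to compound for 48 hours at 37 C, 5% CO2; growth read as luminescence.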
* hit, by the source's call; [ ] = remark or other dose. Hits are enriched below; roughly 14% of the tested compounds scored in any of these assays. Unless noted, calls follow the shape of the dose curve; as a rule, active = well fitted curve in the direction sought with a large enough effect; inconclusive = small, poorly fitted or top-dose-only effect, or another doubt; inactive = no such curve, though single readings can be large; an effect the other way counts as inactive or inconclusive. % is scaled to controls: 0 for no effect and ±100 for the full control effect.

Screening O=C(N/N=C/c1ccc(OC(F)F)cc1OC(F)F)NC1CCCCC1 returned Sm TGR block -9%, HCMV inh -31, FBPA Giardia inh -8%, Pf growth 96h inconclusive and Pf growth 48h 10µM*.
Screening CC(=O)O[C@H]1CC(C)(C)C(=C=C/C(C)=C/C=C/C(C)=C/C=C/C=C(C)/C=C/C=C(\C)C(=O)C[C@@]23O[C@]2(C)C[C@@H](O)CC3(C)C)[C@](C)(O)C1 returned Sm TGR block 3.2µM*, FBPA Giardia inh -6%, Pf growth 96h inconclusive and Pf growth 48h 9.3µM*.
`O=C1c2ccsc2SCCN1Cc1c(F)cccc1Cl` gave Sm TGR block -18%, HCMV inh -13, FBPA Giardia inh 0% and Pf growth 96h inconclusive.
`Cc1ccc([C@H]2C[C@H](O)[C@@H](n3cc(C4CC4)nn3)CN2C(=O)c2cccs2)cc1` gave HCMV inh -3.
COC(=O)c1ccc(OCC(=O)c2ccc(O)cc2O)cc1 was read as Sm TGR block 5%, HCMV inh -61*, FBPA Giardia inh 10%, Pf growth 96h -25% and Pf growth 48h 221%.
For C[C@H]1CN([C@@H](C)CO)C(=O)c2cc(C3=CCCC3)cnc2O[C@@H]1CN(C)C(=O)c1ccncc1 the results were HCMV inh 5.
For CC(C)[C@H](NC(=O)c1ccccc1)C(=O)OCC(=O)Nc1ncc(Cl)cc1Cl the results were HCMV inh 11.
Screening CCC(CC)C(=O)N(CCc1ccc(OC)cc1)Cc1nc2ccccc2c(=O)[nH]1 returned Sm TGR block -11%, HCMV inh -11, FBPA Giardia inh -6% and Pf growth 96h 12µM*.
Screening COC(=O)[C@@]1(Cc2ccccc2)[C@H]2c3cc(C(=O)N(C)C)n(Cc4ccsc4Br)c3C[C@H]2CN1C(=O)c1ccccc1 returned FBPA Giardia inh 1%.
For CCCCN1C(=O)C(C(=O)OCC)CC2=C1CCCC2=O (centres undefined) the results were HCMV inh -3.
For O=C(NCCc1ccccc1)c1cccc(N2CCCC2=O)c1 the results were Sm TGR block 1%, Pf growth 96h inconclusive and Pf growth 48h 98%.
Screening Cc1ccc([N+](=O)[O-])cc1NC(=O)C[n+]1ccccc1 returned HCMV inh -29, FBPA Giardia inh 0%, Pf growth 96h 13% and Pf growth 48h -5%.
Screening COc1cccc(C(=O)N2CCOCC2)c1 returned Sm TGR block -8%, HCMV inh -22, FBPA Giardia inh 1%, Pf growth 96h inconclusive and Pf growth 48h 4%.
For CCOc1ccc(C(=O)N[C@H](C(=O)Nc2cccc(S(=O)(=O)N3CCOCC3)c2)C(C)C)cc1 the results were Sm TGR block 1%, HCMV inh -9, Pf growth 96h inconclusive and Pf growth 48h inconclusive.
`CNC(=O)CSc1nnc(-c2ccco2)n1-c1cccc(C)c1C` gave Sm TGR block -1%, HCMV inh 88, FBPA Giardia inh 4%, Pf growth 96h inconclusive and Pf growth 48h inconclusive.
FC(F)(F)C(F)(F)C(F)(F)C(F)(F)C(F)(F)C(F)(F)C(F)(F)C(F)(F)Br was read as Pf growth 96h -9% and Pf growth 48h -10%.
COc1cc(NC(=O)CN2C(=O)C(c3ccc(Cl)cc3)=NC23CCCCC3)cc(OC)c1 was read as Sm TGR block 3% and HCMV inh -93*.
For CN1CCN(C2=C(Cl)C(=O)N(CCc3ccccc3)C2=O)CC1 the results were Sm TGR block inconclusive, HCMV inh -68*, FBPA Giardia inh -1%, Pf growth 96h -92% and Pf growth 48h 52%.
Screening O=S(=O)(NCCC1=CCCCC1)c1cccc2nsnc12 returned Sm TGR block 0%, HCMV inh -27, FBPA Giardia inh 9%, Pf growth 96h 57% and Pf growth 48h 3.7µM*.
Screening CC1=CC(C)(C)N(C(=O)Nc2ccccc2)c2ccccc21 returned Sm TGR block inconclusive, HCMV inh -33, FBPA Giardia inh 2%, Pf growth 96h inconclusive and Pf growth 48h 81%.
`O=C(Nc1cccc(Cl)c1)N1CCSc2cc(Cl)ccc21` gave Sm TGR block -24%, HCMV inh -19, FBPA Giardia inh -4%, Pf growth 96h 13µM* and Pf growth 48h inconclusive.
Screening COc1ccc(C(c2nnnn2Cc2ccccc2)N2CCN(C(=O)c3ccco3)CC2)cc1OC (centres undefined) returned Sm TGR block 0%, HCMV inh -21, FBPA Giardia inh 9%, Pf growth 96h 3.7µM* and Pf growth 48h inconclusive.
`CC1C(=O)OC2C1CCC1(C)CCC(=O)C(C)C21` (centres undefined) gave Sm TGR block 3.5µM*, HCMV inh -32, FBPA Giardia inh 8%, Pf growth 96h 36% and Pf growth 48h 2%.
`O=C(Nc1ccc2ccccc2c1)[C@H]1C[C@@H]1[C@H](NP(=O)(c1ccccc1)c1ccccc1)c1ccccc1` gave FBPA Giardia inh -11%.
`Cn1c(=O)n(CC(=O)N2CCC3(CC2)OCCO3)c(=O)c2ccccc21` gave Sm TGR block -28%, HCMV inh 8, FBPA Giardia inh -5%, Pf growth 96h 1.7µM* and Pf growth 48h 43%.
O=C(CCCN1C(=O)/C(=C\c2ccccc2)SC1=S)Nc1ccc(O)cc1 was read as Sm TGR block 0%[57.1 µM], HCMV inh -96*, FBPA Giardia inh -2%, Pf growth 96h 3% and Pf growth 48h inconclusive.
For Cc1cccc(C)c1NC(=O)C(c1ccnc2ccccc12)N1CCN(CCN(C)C)CC1 (centres undefined) the results were HCMV inh 6.
For O=c1[nH]c(C2CCN(S(=O)(=O)c3ccc4c(c3)OCCO4)CC2)nc2c1nnn2Cc1c(F)cccc1Cl the results were Sm TGR block 8%, HCMV inh -75*, FBPA Giardia inh -4%, Pf growth 96h -29% and Pf growth 48h -22%.
For CC(C)Cn1c(SCC(=O)N2CCN(S(=O)(=O)c3ccccc3)CC2)nc2ccccc21 the results were Sm TGR block -8%, HCMV inh -68*, FBPA Giardia inh -1% and Pf growth 48h 3.3µM*.
`O=C1NC(=O)/C(=C\c2ccc(Br)o2)S1` gave Sm TGR block 14µM*, HCMV inh 30, FBPA Giardia inh -13%, Pf growth 96h 5% and Pf growth 48h 31%.
`O=C(CNC(=O)c1ccco1)N=Nc1c(O)[nH]c2ccc(Br)cc12` gave Sm TGR block -23%, HCMV inh -20, FBPA Giardia inh -26%, Pf growth 96h 22% and Pf growth 48h 27%.
